Results published in PubChem BioAssay (NCI).
About 83,000 compounds went through this panel and 20% of them were active in at least one assay; those are over-represented in the sample as a whole.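 Cells were grown in 96-well plates and exposed to the test compound at a single concentration for 48 hours; results are reported as percent growth, with values below 10 considered active.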 Active and inactive are the calls of the source.

How the values were obtained:
Test in all cases: NCI-60 one-dose screen, 48 h (100 = growth as untreated, 0 = no growth, -100 = all killed)
Conditions in all cases: 10 µM unless noted
HCT-15 colon = system: HCT-15 colon
HT29 colon = system: HT29 colon
SNB-75 CNS = system: SNB-75 CNS
SNB-19 CNS = system: SNB-19 CNS
U251 CNS = system: U251 CNS
PC-3 prostate = system: PC-3 prostate
SK-MEL-5 melanoma = system: SK-MEL-5 melanoma
UACC-62 melanoma = system: UACC-62 melanoma
LOX IMVI melanoma = system: LOX IMVI melanoma
SK-MEL-28 melanoma = system: SK-MEL-28 melanoma

Measured: growth

Cn1c(SCC(=O)c2ccc(Br)cc2)nc2ccccc2c1=O
inactive: HCT-15 colon 99.5% | HT29 colon 101% | SNB-75 CNS 94.3% | SNB-19 CNS 100% | U251 CNS 103% | PC-3 prostate 96.5% | SK-MEL-5 melanoma 92.5% | UACC-62 melanoma 77.5% | LOX IMVI melanoma 95.9% | SK-MEL-28 melanoma 97.3%

CC(C)Sc1nc(-c2ccccc2)c(C#N)c(N2CCOCC2)n1
active: SNB-75 CNS 9.58%
inactive: HCT-15 colon 80.2% | HT29 colon 71.8% | SNB-19 CNS 69% | U251 CNS 44.8% | PC-3 prostate 82% | SK-MEL-5 melanoma 95.5% | UACC-62 melanoma 91.7% | LOX IMVI melanoma 35.6% | SK-MEL-28 melanoma 88.6%

COc1cc2oc(-c3cccc(NC(=O)[C@@H](N)C(C)C)c3)cc(=O)c2c(OC)c1OC
inactive: HCT-15 colon 97.9% | HT29 colon 107% | SNB-75 CNS 124% | SNB-19 CNS 95.4% | U251 CNS 92.3% | PC-3 prostate 106% | SK-MEL-5 melanoma 99.1% | UACC-62 melanoma 91.3% | LOX IMVI melanoma 94.4% | SK-MEL-28 melanoma 111%

C#CCOc1ccc(-c2csc(NC(=O)C=C)n2)cc1NS(=O)(=O)c1cccc2c(N(C)C)cccc12
inactive: HT29 colon 12.6% | SNB-19 CNS 71.2% | U251 CNS 47.7% | PC-3 prostate 53.6% | SK-MEL-5 melanoma 63.6% | UACC-62 melanoma 37.1% | SK-MEL-28 melanoma 14.9%
active: HCT-15 colon -9.26% | SNB-75 CNS 1.15% | LOX IMVI melanoma -91%

CN1CCN(c2ccc(Nc3nc(NCCCNS(=O)(=O)c4ccc(F)cc4)c4sccc4n3)cc2)CC1
inactive: HCT-15 colon 25.5% | HT29 colon 11.4% | SNB-75 CNS 78.5% | SNB-19 CNS 74.5% | U251 CNS 15.7% | PC-3 prostate 60.5% | SK-MEL-5 melanoma 20.5% | UACC-62 melanoma 21.1%
active: LOX IMVI melanoma -5.7% | SK-MEL-28 melanoma -42.9%

O=S(=O)(NCCCNc1nccc(-c2[nH]c(-c3ccccc3)nc2-c2ccc(F)c(O)c2)n1)c1ccc(C(F)(F)F)cc1
active: SNB-75 CNS -0.845% | SK-MEL-5 melanoma -0.786% | UACC-62 melanoma 2.32%
inactive: HCT-15 colon 38.1% | HT29 colon 94.9% | SNB-19 CNS 43.2% | U251 CNS 33.5% | PC-3 prostate 40.8% | LOX IMVI melanoma 46.3% | SK-MEL-28 melanoma 30.1%

C[C@H](Nc1ncnc2ccc(-c3cnc(Cl)c(NS(C)(=O)=O)c3)cc12)c1ccccc1
active: HCT-15 colon -23.7% | HT29 colon -28.9% | SNB-75 CNS -3.07% | SNB-19 CNS -44.3% | U251 CNS -52.6% | PC-3 prostate 2.25% | SK-MEL-5 melanoma -92.7% | UACC-62 melanoma -57.8% | LOX IMVI melanoma -60.4% | SK-MEL-28 melanoma -18.2%

NS(=O)(=O)c1ccc(CCn2c(-c3ccc(C(=O)O)cc3)nc(-c3ccccc3)c2-c2ccccc2)cc1
inactive: HCT-15 colon 94.5% | HT29 colon 106% | SNB-75 CNS 86.1% | SNB-19 CNS 102% | U251 CNS 110% | PC-3 prostate 93.5% | SK-MEL-5 melanoma 99.1% | UACC-62 melanoma 94.2% | LOX IMVI melanoma 102% | SK-MEL-28 melanoma 102%

CNC(=O)Nc1ccc(Nc2cc(-c3ccc(-n4cccn4)cc3)[nH]n2)c(C)c1
inactive: HCT-15 colon 103% | HT29 colon 120% | SNB-75 CNS 123% | SNB-19 CNS 97.6% | U251 CNS 106% | PC-3 prostate 107% | SK-MEL-5 melanoma 97.7% | UACC-62 melanoma 114% | LOX IMVI melanoma 129% | SK-MEL-28 melanoma 114%

Cc1ccsc1[C@H]1c2[nH]c3ccccc3c2C[C@H]2C(=O)N(CCCCCCC(=O)NO)CC(=O)N12
active: LOX IMVI melanoma -71.9%
inactive: HCT-15 colon 99.1% | HT29 colon 87.3% | SNB-75 CNS 51.8% | SNB-19 CNS 81.1% | U251 CNS 83.8% | PC-3 prostate 78.6% | SK-MEL-5 melanoma 83.4% | UACC-62 melanoma 57.9% | SK-MEL-28 melanoma 73.7%

CCOC(=O)c1c(NC(=O)c2ccc(C(F)(F)F)cc2)sc2c(CN3CCN(C)CC3)c(O)ccc12
inactive: SNB-75 CNS 63.8% | SK-MEL-5 melanoma 64.4% | UACC-62 melanoma 28.8%
active: HCT-15 colon -72.9% | HT29 colon -52.1% | SNB-19 CNS -27.3% | U251 CNS -88% | PC-3 prostate -79% | LOX IMVI melanoma -93.1% | SK-MEL-28 melanoma -82.3%

Cc1ccc(NC(=O)/C=C/c2ccc(OCCCOc3ccc4c(C)cc(=O)oc4c3)cc2)cc1
inactive: HCT-15 colon 85.5% | HT29 colon 71.3% | SNB-19 CNS 38.2% | U251 CNS 71.6% | PC-3 prostate 74.5% | SK-MEL-5 melanoma 76.9% | UACC-62 melanoma 93% | LOX IMVI melanoma 68.8% | SK-MEL-28 melanoma 59.9%
active: SNB-75 CNS -6.2%

Cc1ccccc1NC(=O)Nc1nc2ccc([N+](=O)[O-])cc2s1
inactive: HCT-15 colon 12.1% | SNB-19 CNS 14.1% | UACC-62 melanoma 11.6% | LOX IMVI melanoma 12.1% | SK-MEL-28 melanoma 16.6%
active: HT29 colon 5.11% | SNB-75 CNS 6.72% | U251 CNS 3.34% | PC-3 prostate 2.79% | SK-MEL-5 melanoma -47.2%

O=C(COc1ccc(/C=C2\C(=O)Nc3cc(Cl)ccc32)cc1)Nc1ccc(Cl)cc1
inactive: HCT-15 colon 42.5% | HT29 colon 74.6% | SNB-75 CNS 78.9% | SNB-19 CNS 82.1% | U251 CNS 85.2% | PC-3 prostate 54.5% | SK-MEL-5 melanoma 72.8% | UACC-62 melanoma 24.6% | LOX IMVI melanoma 44.8% | SK-MEL-28 melanoma 78.7%

O=C(CSc1nc2ccccc2c(=O)n1-c1ccc(Cl)cc1)N/N=C/c1ccc(Oc2ccc(Cl)cc2)cc1
active: HT29 colon 1.76% | U251 CNS -20.5% | PC-3 prostate 0.803% | UACC-62 melanoma 0.427% | LOX IMVI melanoma -56.3% | SK-MEL-28 melanoma 3.17%
inactive: HCT-15 colon 10.4% | SNB-75 CNS 57.9% | SNB-19 CNS 28.5% | SK-MEL-5 melanoma 10.9%
